Screens (PubChem)
Gal4-VP16 FLuc = VP16 counterscreen qHTS for inhibitors of ROR gamma transcriptional activity | Drosophila S2 Gal4-VP16 UAS-luciferase, luminescence, 20 h | Potency, µM (top dose mostly 53.6 µM), without a hit: at the top dose activity, negative = inhibition, hits mostly inhibitors | actives 3.5% (n = 310,000) | AID 2546, 2010;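 note: Gal4-VP16 expression switched on by copper sulfate through the metallothionein promoter; potency is the fitted concentration of half-maximal effect; % is set by controls: 0 for no effect and ±100 for the full control effect; nearly all actives have a fitted effect of over 50% in size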
CBFb RUNX1 block = qHTS Assay for Compounds Blocking the Interaction Between CBF-beta and RUNX1 for the Treatment of Acute Myeloid Leukemia | Runt-related transcription factor 1 (Homo sapiens) + Core-binding factor subunit beta … | AlphaScreen CBFb-His/RUNX1-biotin binding, biochemical | Potency, µM (highest dose often 59.8 µM), inactives show at the top dose activity, negative = inhibition, most hits filed as inhibitors | 230,000 tested, under 10 active; note: % of control where 0% means no effect
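Inhibition was taken as any reduction in AlphaScreen signal from the CBF-beta–RUNX1 pair (His and biotin tags, 30 nM each), measured after compound (15 min) and bead (90 min) incubations at room temperature.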
RORgamma inh = qHTS for inhibitors of ROR gamma transcriptional activity. Nuclear receptor ROR-gamma (Mus musculus), P51450. Drosophila S2 Gal4-RORgamma UAS-luciferase reporter, 20 h. Potency, µM (highest dose often 53.6 µM), for the others: at the top dose activity change, negative = inhibition, usual class: inhibitors. actives 5.4% (n = 310,000). AID 2551, 2010; note: potency is the fitted concentration of half-maximal effect; % is set by controls: 0 for no effect and ±100 for the full control effect; nearly all actives have a fitted effect of over 60% in size
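Drosophila S2 cells stably expressing Gal4-DBD/mouse RORγ fusion under metallothionein promoter plus UAS-luciferase; compound 1 h, then 700 uM CuSO4 induction for 20 h at ambient temperature; inhibition read as reduced luminescence.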
Six1-Eya2 blk = qHTS Assay for Inhibitors of the Six1/Eya2 Interaction; Homeobox protein SIX1 (Homo sapiens) + Protein phosphatase EYA2 (Homo sapiens), …; AlphaScreen GST-Six1/His-Eya2 binding, biochemical; hits give low values; activity change, % (concentration not given with the values); actives 0.56% (n = 360,000); in the data active = activity change below about -65%; inconclusive = mostly about -30% to -63%; note: % is set by controls: 0 for no effect and ±100 for the full control effect
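AlphaScreen with GST-Six1 and His-Eya2 (5X mix: 250 nM and 500 nM), glutathione donor and nickel acceptor beads; buffer 50 mM Tris pH 8.0, 300 mM NaCl, 1 mM TCEP; 1 h at 37 C in the dark.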
MBNL1-CUG inh = qHTS Assay for Inhibitors of MBNL1-poly(CUG) RNA binding. Muscleblind-like protein 1 (Homo sapiens), Q9NR56. TR-FRET MBNL1-His/biotin-(CUG)12 binding, 665/545 ratio. Potency, µM (titrated, usually from 57.5 µM), inactives show at the highest dose activity change, negative = inhibition, actives largely listed as inhibitors. actives 0.036% (n = 280,000). AID 2675, 2010; active = well fitted inhibition curve with a large enough effect in the signal ratio, with a control signal flat, not every such curve was filed as active; inconclusive = small, poorly fitted or top-dose-only effect, or effect the other way, or a change in a side signal; inactive = no such curve, though single readings can be large or run the other way; the % refers to the signal ratio; note: potency is the fitted concentration of half-maximal effect; % is set by controls: 0 for no effect and ±100 for the full control effect
Target sequence (Q9NR56 whole entry, looked up): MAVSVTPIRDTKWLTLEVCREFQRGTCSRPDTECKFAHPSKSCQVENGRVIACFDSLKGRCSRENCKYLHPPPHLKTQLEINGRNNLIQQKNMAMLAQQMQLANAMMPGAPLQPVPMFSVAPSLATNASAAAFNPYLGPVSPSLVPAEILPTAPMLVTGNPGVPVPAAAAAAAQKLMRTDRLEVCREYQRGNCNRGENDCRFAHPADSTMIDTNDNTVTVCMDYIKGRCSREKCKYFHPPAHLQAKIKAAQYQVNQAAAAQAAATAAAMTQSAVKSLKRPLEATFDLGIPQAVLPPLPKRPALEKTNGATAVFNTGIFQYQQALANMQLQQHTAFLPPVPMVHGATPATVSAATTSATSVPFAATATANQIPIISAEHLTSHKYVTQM
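Compound titration spanned 92 nM–58 uM against the MBNL1-His/biotin-(CUG)12 complex. After 60 min at room temperature with 5 nM streptavidin-XL665 and 0.055 ng/ul terbium anti-His, ratiometric 665/545 nm emission (Ex 340 nm) normalized to controls.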
CtBP-E1A inh = qHTS Assay for Inhibitors of the CtBP/E1A Interaction; CtBP / adenovirus E1A interaction (AlphaScreen); AlphaScreen GST-E1A/His-CtBP binding, 1536-well; hits give low values; activity change, % (concentration not given with the values); actives 0.49% (n = 340,000); in the data active = activity change below about -65%; inconclusive = mostly about -30% to -63%; note: % is set by controls: 0 for no effect and ±100 for the full control effect
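AlphaScreen with 125 nM GST-E1A and 125 nM His-CtBP (5X stocks) in Tris pH 8.0, 300 mM NaCl, BSA, Tween 20, TCEP. Compounds preincubated 2 h at 37 deg C, then glutathione donor/nickel acceptor beads added for 1 h at 37 deg C in dark.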
Numbers without * were called inactive; ? = inconclusive; . = not tested or not shown; [ ] = dose if it differs, or a comment. Shown are actives, neighbours in structure and some others; about 5.5% of the full set was active somewhere. Unless noted, calls come from the whole dose curve; as a rule, active = well fitted curve in the direction sought with a large enough effect; inconclusive = small, poorly fitted or top-dose-only effect, or another doubt; inactive = no such curve, though single readings can be large; an effect the other way counts as inactive or inconclusive.

SMILES | Gal4-VP16 FLuc | CBFb RUNX1 block | RORgamma inh | Six1-Eya2 blk | MBNL1-CUG inh | CtBP-E1A inh
CNC(=O)c1cc(NC(=O)N(CCC#N)CCN(C(=O)NC(Cc2ccccc2)C(=O)NC(CC(C)C)C(=O)NC)c2ccccc2)ccc1OC (centres undefined) | . | . | . | 21.4 | . | 0.0
Oc1c(Br)cc(/C=N/n2c(-c3ccccc3)n[nH]c2=S)c(Br)c1O | ? | . | ? | . | 22.4% | .
Brc1cccc(-c2cnc3n2CCCCC3)c1 | 10µM* | -23.3% | 0.398µM* | -25.1 | 2.6% | -9.8
CCCNC(=S)NNC(=O)c1cc(-c2cccnc2)nc2ccccc12 | -11.2% | . | ? | -1.5 | 16.9% | -13.1
O=C(Nc1ccccc1F)N(Cc1ccc(F)cc1)Cc1nc2ccccc2c(=O)[nH]1 | ? | -7.3% | -0.9% | 7.1 | -11.9% | 6.8
COc1cc2[nH]c(=S)nc(NCCCOC(C)C)c2cc1OC | ? | -0.7% | 15.8µM* | -86.2* | 35.3% | -93.0*
COc1ccc(Cl)cc1/C=C/c1ccc2cccc(O)c2n1 | 0.794µM* | . | 0.891µM* | 1.2 | 3.3% | 1.0
Cc1cc(S(=O)(=O)N2CCOCC2)ccc1OCC(=O)Nc1ccccc1F | -1.3% | . | -28.0% | 0.8 | -0.8% | 7.9
C#CCN1C=CC(=O)[C@@H](OC(=O)Nc2ccc(Cl)cc2)[C@H]1c1ccccc1Br | . | . | . | -5.5 | . | -5.7
CCOC(=O)NC(=S)Nc1ccc(C(C)(C)C)cc1Br | 10µM* | 19.2% | 3.55µM* | -3.9 | -0.1% | 3.0
CC(NC(=S)NC1CCC(C(C)(C)C)CC1)c1ccccc1 (centres undefined) | 2.82µM* | . | 1.58µM* | -4.5 | -3.0% | -1.6
Cc1cc(C)cc(NC(=S)NCCN2CCOCC2)c1 | . | . | . | -0.3 | . | 4.1
Cc1ccccc1NC(=S)N1CCCC1 | -5.3% | -2.0% | -33.5% | -2.5 | -1.2% | 4.2
